# Compound activity from PubChem.
# Hits are enriched below; roughly 0.47% of the tested compounds scored in any of these assays.
# BioA inh-1: BioA (M. tuberculosis) enzyme inhibition; hit rate 0.096% among 360,000; inhibition, % at 9.99 µM; purified M. tuberculosis BioA enzyme, plate reader; in the data active = inhibition above about 40%
# TcdB GH inh: blocks C. difficile toxin B glycohydrolase activity; inhibition, % at 9.99 µM; P18177; TcdB glycohydrolase enzymatic assay, plate reader; hit rate 0.24% among 350,000; in the data active = inhibition above about 10%
# Y pestis TopoI: Y. pestis Topo-I inhibition via cleavage products; hit rate 0.064% among 360,000; Y. pestis Topo-I cleavage product accumulation, plate reader; AID 504884; activity, % at 10 µM; in the data active = activity above about 50%, passing the limit was not always enough
# FadD28 FP inh: M. tuberculosis FadD28 bisubstrate binding inhibition; FadD28 bisubstrate probe binding, fluorescence polarization; AID 588549; hit rate 0.22% among 360,000; inhibition, % at 12.5 µM; in the data active = inhibition above about 8.5%, passing the limit was not always enough
# BioA inh-2: inhibitors of Mycobacterium tuberculosis BioA enzyme; AID 651679; 310 tested, under 10 active; shares compounds with BioA inh-1; max activity, %; purified BioA enzyme, plate reader, dose response;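 also: top concentration of the dilution series was 10 µM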
# HepG2 tox 2: kills HepG2 cells; shares compounds with BioA inh-1; HepG2 cytotoxicity, plate reader; max activity, %; 310 tested, under 10 active; AID 651898
# NIH3T3 tox 5: cytotoxicity in NIH3T3 cells; shares compounds with BioA inh-1; plate reader; activity change, negative = cytotoxicity, % at 26 µM; 310 tested, under 10 active; AID 651900
# * marks the source's active call; other numbers are inactive results; i = inactive; / = no result shown; [ ] = another dose, or the depositor's remark. Unless noted, no rule for the calls is given here.
SMILES,BioA inh-1,TcdB GH inh,Y pestis TopoI,FadD28 FP inh,BioA inh-2,HepG2 tox 2,NIH3T3 tox 5
CCOC(=O)Cn1cc(C(=O)c2ccco2)c2ccccc21,4,/,-9,15*,/,/,/
CC(=O)c1cc2c(cc1NC(=O)c1ccc(-n3nc(C)cc3C)cc1)OCO2,1,0,-4,-4,/,/,/
NC1=NC(=O)C(CC(=O)c2ccc(Cl)cc2)S1 (configuration not stated),-1,1,5,-3,/,/,/
O=C(C[C@@H]1C[C@@H]2c3cc(NC(=O)c4cccnc4)ccc3O[C@@H]2[C@@H](CO)O1)NCc1cccnc1,41*,0,/,/,-7,i,-5
Cn1c(=O)[nH]c(=O)c2c1nc(NCCc1ccccc1)n2CC(O)COc1ccccc1 (configuration not stated),-2,/,-4,1,/,/,/
CCc1ccccc1NC(=O)CN(C)C(=O)CSc1nnc(Nc2cccc(C)c2C)s1,-1,/,37,29*,/,/,/
O=C(c1ccncc1)N1CC[C@@H]2[C@H](CO)Nc3ccc(Br)cc3[C@@H]21,104*,/,/,/,-5,i,-5
O=C(Nc1ccc2c(c1)[C@H]1C[C@@H](CC(=O)N3CCc4ccccc4C3)O[C@H](CO)[C@H]1O2)c1cccnc1,55*,0,/,/,-4,i,-7
O=C(NCc1cccs1)C(Cc1ccccc1)NS(=O)(=O)c1cccs1 (configuration not stated),0,/,16,1,/,/,/
COc1cc(C2Nc3ccccc3C(=O)N2c2ccccc2)c(Br)cc1OCC(=O)O (configuration not stated),0,/,2,0,/,/,/
COc1ccc(CNC(=O)CCN2C(=O)c3ccncc3C2=O)cc1OC,-1,0,-2,1,/,/,/
CCCCC(=O)Nc1ccc(NC(=O)c2cc(OC)c(OC)c(OC)c2)cn1,-2,/,2,-3,/,/,/
O=C(Nc1cccnc1)C1CCN(S(=O)(=O)c2ccc(Cl)cc2)CC1,85*,1,-3,-1,-9,-13,-2
O=C(COC(=O)c1ccccc1SCC(=O)N1CCCC1)NC1CCCCC1,0,3,8,-3,/,/,/
CCN(CC)c1ccc2cc(C(=O)c3cccs3)c(=O)oc2c1,91*,1,/,1,-7,49,-9
CCCCCCCCn1ccc(=N)cc1,-2,1,5,-1,/,/,/
CCCOC(=O)c1cccc(NC(=O)c2cccnc2)c1,43*,/,0,-2,-8,7,-3
Cc1ccc(C)n1-c1sc2c(c1C(=O)O)CCCC2,/,-1,3,4,/,/,/
Cc1cc(C)n(-c2ccc(C(=O)Nc3ccc4c(c3)OCO4)cc2)n1,44*,/,11,-7,-8,-8,3
CC1(C#CC[N+]2(C)CCCCC2)CCC2C(O1)c1ccccc1OC2(C)C (configuration not stated),0,1,-3,-1,/,/,/
CSc1ccc(S(=O)(=O)N2CCC(C(=O)Nc3cccnc3)CC2)cc1,71*,-3,-4,-1,-6,-17,3
COc1ccccc1CNC(=O)CCNC(=O)N1CC(=O)Nc2ccccc21,0,-1,3,0,/,/,/
CCc1cccc2c(C(=O)CN3C(=O)NC4(CCc5ccccc54)C3=O)c[nH]c12 (configuration not stated),0,0,7,33*,/,/,/
Cc1cc(C)n2cc(COc3ccc4ccccc4c3)nc2n1,/,1,44,-7,/,/,/
CC(=O)c1ccc(C(=O)NC2CCCN(Cc3ccccc3F)C2)s1 (configuration not stated),46*,0,-1,-1,-7,-9,5
COCCCn1c(C(C)C)nc2oc3cc(OC)ccc3c(=O)c2c1=O,0,/,4,-4,/,/,/
CC(=O)Nc1ccc(S(=O)(=O)Nc2nc3ccccc3nc2Nc2ccc(S(N)(=O)=O)cc2)cc1,-1,/,-4,2,/,/,/
COc1ccc(-c2ccc3c(c2)[C@H]2[C@H](CCN2C(=O)Cc2cccnc2)[C@H](CO)N3C)cc1,43*,6,/,/,5,i,-15
CC(=O)N1CCN(c2ccc([N+](=O)[O-])cc2C=C2C(=O)NC(=O)NC2=O)CC1,44*,/,-4,-2,-6,14,8
Cc1cccc(C(=O)NC2CCN(CC(=O)Nc3ccccc3Cl)CC2)c1,49*,1,21,-5,-5,-6,-13
